Counter-ions that a name gives are not always drawn. ± gives the standard deviation of the averaged measurements. In all, about 2,000 compounds were measured (“relative cell viability vs DMSO, compound alone”: median about 1.1, lowest 2% from about 0.29 on). The entries come from a sample that favours the lowest values as a whole.
tested on: TE10; assay: relative cell viability vs DMSO, compound alone (fraction); TE10 is an esophageal squamous carcinoma line; higher = less cytotoxic; conditions: 2 µM; 48 h
Method: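 TE10 ESCC cells (1,000/well, 384-well plates) were treated with Selleck bioactive library compounds at 2 uM alone for 48 h. Viability was read by CellTiter-Glo and expressed relative to DMSO wells. Two technical replicates (A, B).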

SMILES	relative cell viability
CN(NC(=O)CC(=O)NN(C)C(=S)c1ccccc1)C(=S)c1ccccc1 [Elesclomol (STA-4783)]	0.181 ± 0.013
O=C(O)c1ccccc1 [Benzoic Acid]	1.09 ± 0.0064
O=C(O)CCNC(=O)c1ccccc1 [Betamipron]	1.08 ± 0.022
CC1(C)O[C@@H]2[C@@H](CO[C@@]3(COS(N)(=O)=O)OC(C)(C)O[C@@H]23)O1 [Topiramate]	1.29 ± 0.052
C[C@@H]1CN(CC(=O)Nc2ccc3c(c2)Cc2cccc(-c4cc(=O)cc(N5CCOCC5)o4)c2S3)C[C@H](C)O1	1.17 ± 0.021
Cc1cc(C)cc(NC(=O)Cc2ccc(OC(C)(C)C(=O)O)cc2)c1 [Efaproxiral Sodium]	1.11 ± 0.012
O=C(Nc1ccccc1)c1ccccc1O [Salicylanilide]	1.07 ± 0.059
CC(ONC(=O)c1cc(C(F)(F)F)cc(C(F)(F)F)c1)C(=O)Nc1ccc(Cl)cc1 (stereo not given)	1.07 ± 0.024
O=C(Nc1cc(C(F)(F)F)cc(C(F)(F)F)c1)c1cc(Cl)ccc1O	0.18 ± 0.0024
C=CC(=O)Nc1cccc(Oc2nc(Nc3ccc(N4CCN(C)CC4)cc3)ncc2Cl)c1	0.758 ± 0.011
C[C@H]1O[C@@H](O[C@H]2[C@@H](O)C[C@H](O[C@H]3[C@@H](O)C[C@H](O[C@H]4CC[C@@]5(C)[C@H](CC[C@@H]6[C@@H]5C[C@@H](O)[C@]5(C)[C@@H](C7=CC(=O)OC7)CC[C@]65O)C4)O[C@@H]3C)O[C@@H]2C)C[C@H](O)[C@@H]1O [Digoxin]	0.603 ± 0.013
Nc1nc(=O)n([C@@H]2CS[C@H](CO)O2)cc1F [Emtricitabine]	1.06 ± 0.076
CCn1c2ccccc2c2cc(Nc3ccnc(NCCCN4CCOCC4)n3)ccc21	1.2 ± 0.076
CS(=O)(=O)N1CCN(Cc2cc3nc(-c4cccc5[nH]ncc45)nc(N4CCOCC4)c3s2)CC1	0.483 ± 0.0077
Cc1c(CN2CCN(C(=O)[C@H](C)O)CC2)sc2c(N3CCOCC3)nc(-c3cnc(N)nc3)nc12	0.317 ± 0.021
COc1ccc(-c2nc(N3CCOCC3)c3sc(CN(C)c4ncc(C(=O)NO)cn4)cc3n2)cn1	0.0746 ± 0.0025
C[C@@H](Oc1ccc2[nH]nc(/C=C/c3cnn(CCO)c3)c2c1)c1c(Cl)cncc1Cl	0.712 ± 0.01
Cc1nc(Nc2n[nH]c3c2CN(C(=O)N[C@H](CN(C)C)c2ccccc2)C3(C)C)c2sccc2n1	0.789 ± 0.037
COc1cccc2cc(-c3nc([C@H]4CC[C@H](C(=O)O)CC4)n4ncnc(N)c34)[nH]c12	0.667 ± 0.0089
Cc1cc(N2CCOCC2)ccc1Nc1nc(NC2CCCCC2)c2[nH]cnc2n1	1.098 ± 0.0034

SMILES	relative cell viability
Cc1cccc(CC(=O)N2CCc3c2ccc(-c2cn(C)c4ncnc(N)c24)c3F)n1	1.01 ± 0.047
CCCCCCCCCCCCCCCC(=O)OCC(O)C1OC(=O)C(O)=C1O [L-Ascorbyl 6-palmitate]	1.14 ± 0.031
O=C(O)CCCc1c[nH]c2ccccc12 [3-Indolebutyric acid (IBA)]	1.1 ± 0.024
O=C(/C=C/c1ccc(CN(CCO)CCc2c[nH]c3ccccc23)cc1)NO [LAQ824 (Dacinostat)]	0.0682 ± 0.006
OCc1c[nH]c2ccccc12 [Indole-3-carbinol]	1.14 ± 0.048
CCc1c(O)cc(O)c(C(=O)c2ccc(OCCN3CCOCC3)c(OC)c2)c1CC(=O)N(CCOC)CCOC	0.546 ± 0.009
CC(C)/N=c1\cc2n(-c3ccc(Cl)cc3)c3ccccc3nc-2cc1Nc1ccc(Cl)cc1 [Clofazimine]	0.929 ± 0.062
CC(C)CC(N)=O [Isovaleramide]	1.1 ± 0.057
COc1cc(C(=O)NS(=O)(=O)c2ccccc2C)ccc1Cc1cn(C)c2ccc(NC(=O)OC3CCCC3)cc12 [Zafirlukast]	1.03 ± 0.033
CN1CCc2c(c3ccccc3n2Cc2ccc(C(=O)NO)cc2)C1 [Tubastatin A]	1.14 ± 0.023
CN1CCc2c(c3ccccc3n2Cc2ccc(C(=O)NO)cc2)C1 [Tubastatin A HCl]	0.9558 ± 0.0063
Cn1cc(CNCC2CCN(c3ncc(C(=O)NO)cn3)CC2)c2ccccc21	0.078 ± 0.0008
CCOc1ccc2nc3cc(N)ccc3c(N)c2c1 [Ethacridine lactate monohydrate]	1.033 ± 0.0023
CCN(CC)CCCCNc1ncc2cc(-c3cc(OC)cc(OC)c3)c(NC(=O)NC(C)(C)C)nc2n1	1.23 ± 0.029
NC1CC1c1ccc(-c2cccc(O)c2)cc1 (stereo not given)	1.09 ± 0.03
N[C@@H]1CCCN(c2c(/C=C3\SC(=O)NC3=O)cccc2-c2ccccc2)C1	1.03 ± 0.047
CN(C)c1cccc(-c2c3c(=O)n(-c4ccccc4Cl)[nH]c3cc(=O)n2C)c1	0.959 ± 0.036
Nc1ccccc1NC(=O)c1cnccn1	1.11 ± 0.037
CC(C)C[C@H](NC(=O)CNC(=O)c1cc(Cl)ccc1Cl)B(O)O	0.341 ± 0.023
CC(C)C[C@H](NC(=O)[C@H](Cc1ccccc1)NC(=O)c1cnccn1)B(O)O [Bortezomib (PS-341)]	0.09 ± 0.011
